Measured values published in PubChem BioAssay AID1159580 (chemical genetic matrix, 2015).
Out of some 5,500 compounds screened, about 2,000 (36%) were called active. Inconclusive results (about 18%) are left out. Cut-off read from the data, not from the text of the source: active = normalized growth mostly below about 0.91 (no sharp cut-off); inconclusive = no clear call, values can overlap the other calls; inactive = mostly above about 0.92. Some of the results follow.

Assay: chemical genetic growth profiling, strain panel (AID 1159580);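 note: tested at 20 µM; growth read once vehicle control cultures reached saturation at 30 °C; 1 = growth at the plate median or of vehicle wells; lower values mean less growth of the strain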
Conditions: S. cerevisiae deletion strains, growth OD

Measured: normalized growth

CCN1CN=C(SCc2ccc(Br)cc2)NC1
inactive: locus YAL013W, strain DEP1, hits give low values 1.01 | locus YBR229C, strain ROT2, hits give low values 1.01 | locus YCL061C, strain MRC1, hits give low values 1.02 | locus YDL101C, strain DUN1, hits give low values 0.998 | locus YDL134C, strain PPH21, hits give low values 1.01 | locus YDR150W, strain NUM1, hits give low values 0.995 | locus YEL061C, strain CIN8, hits give low values 1.01 | locus YGR078C, strain PAC10, hits give low values 0.998 | locus YHR030C, strain SLT2, hits give low values 0.902 | locus YHR087W, strain rtc3, hits give low values 0.999 | locus YJL187C, strain SWE1, hits give low values 1.01 | locus YJR043C, strain POL32, hits give low values 0.988 | locus YJR075W, strain HOC1, hits give low values 0.98 | locus YKL190W, strain CNB1, hits give low values 1.02 | locus YLR039C, strain RIC1, hits give low values 0.982 | locus YLR058C, strain SHM2 (second series), hits give low values 1.02 | locus YLR085C, strain ARP6, hits give low values 1.02 | locus YLR262C, strain YPT6, hits give low values 0.953 | locus YML094W, strain GIM5, hits give low values 0.996 | locus YMR219W, strain ESC1, hits give low values 0.999 | locus YMR263W, strain SAP30, hits give low values 1.01 | locus YMR307W, strain GAS1, hits give low values 1.17 | locus YNL153C, strain GIM3, hits give low values 0.986 | locus YNL298W, strain CLA4 (second series), hits give low values 0.984 | locus YNL322C, strain KRE1, hits give low values 1.01 | locus YNR030W, strain Alg12, hits give low values 0.999 | locus YPL055C, strain LGE1, hits give low values 1.06 | locus YPL241C, strain CIN2, hits give low values 0.995 | locus YPR135W, strain CTF4, hits give low values 0.98
